Consider one sequence from paper PMC7862700, “An all-to-all approach to the identification of sequence-specific readers for epigenetic DNA modifications on cytosine”.

Assay in all cases: DAPPL (digital affinity profiling via proximity ligation, sequencing); 10 mM Tris-HCl pH 7.5, 50 mM NaCl, 1 mM DTT, 4% glycerol, room temperature, 30 min; GST-TFs on glutathione beads, 16-mer random dsDNA library, 0.1% formaldehyde crosslink after washing; high values mean tight binding
One experiment concerns the target T1, FEV (Homo sapiens, UniProt Q99581 1-238).
T1 sequence: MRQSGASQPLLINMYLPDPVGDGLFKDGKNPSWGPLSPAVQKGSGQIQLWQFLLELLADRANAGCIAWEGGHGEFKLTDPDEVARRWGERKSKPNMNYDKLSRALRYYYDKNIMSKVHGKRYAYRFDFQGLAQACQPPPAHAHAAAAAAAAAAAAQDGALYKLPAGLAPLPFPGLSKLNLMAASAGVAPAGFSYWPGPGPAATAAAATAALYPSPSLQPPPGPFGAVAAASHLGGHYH
To be noted: protein: recombinant; tags: N-terminal GST; dsDNA, one strand shown. Summed up: (§1)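 Beads coated with glutathione captured GST-fused human transcription factors that had been expressed in yeast, and the factors were then given DNA barcodes and pooled with a tag-only sample. The pools were incubated with 200 nmole of a random double-stranded 16-mer DNA library in Tris/NaCl/DTT/glycerol buffer for 30 min at room temperature, washed, crosslinked with 0.1% formaldehyde and proximity-ligated with BsaI/T4 ligase at 37 °C for 1 h. PCR amplification and Illumina NextSeq500 sequencing came last. Binding signal is each hexamer's read frequency for a factor divided by its frequency for the tag-only sample.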

A further experiment addresses ETV5 (Homo sapiens, UniProt P41161 1-510). To be noted: protein: recombinant; tags: N-terminal GST; dsDNA, one strand shown. The procedure, abridged: as §1
The target in another experiment is HSF1 (Homo sapiens, UniProt Q00613 1-529). To be noted: protein: recombinant; tags: N-terminal GST; chain copies: 3; dsDNA, one strand shown. The procedure, abridged:
as §1

The target in the next experiment is T2, SPIC (Homo sapiens, UniProt Q8N5J4 1-248).
T2 sequence: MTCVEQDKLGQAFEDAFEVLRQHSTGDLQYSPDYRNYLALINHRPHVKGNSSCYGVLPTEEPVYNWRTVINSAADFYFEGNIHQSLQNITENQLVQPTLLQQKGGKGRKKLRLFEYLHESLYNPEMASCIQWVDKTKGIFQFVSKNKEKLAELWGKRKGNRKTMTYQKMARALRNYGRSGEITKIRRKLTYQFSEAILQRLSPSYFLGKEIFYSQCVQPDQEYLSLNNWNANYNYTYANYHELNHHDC
To be noted: protein: recombinant; tags: N-terminal GST; dsDNA, one strand shown. The procedure, abridged:
as §1

For a further experiment, the target named is ELF4 (Homo sapiens, UniProt Q99607 1-663). The note with it: protein: recombinant; tags: N-terminal GST; dsDNA, one strand shown. Summed up: as §1
Another experiment deals with T3, ELK4 (Homo sapiens, UniProt P28324-2 1-405).
T3 sequence: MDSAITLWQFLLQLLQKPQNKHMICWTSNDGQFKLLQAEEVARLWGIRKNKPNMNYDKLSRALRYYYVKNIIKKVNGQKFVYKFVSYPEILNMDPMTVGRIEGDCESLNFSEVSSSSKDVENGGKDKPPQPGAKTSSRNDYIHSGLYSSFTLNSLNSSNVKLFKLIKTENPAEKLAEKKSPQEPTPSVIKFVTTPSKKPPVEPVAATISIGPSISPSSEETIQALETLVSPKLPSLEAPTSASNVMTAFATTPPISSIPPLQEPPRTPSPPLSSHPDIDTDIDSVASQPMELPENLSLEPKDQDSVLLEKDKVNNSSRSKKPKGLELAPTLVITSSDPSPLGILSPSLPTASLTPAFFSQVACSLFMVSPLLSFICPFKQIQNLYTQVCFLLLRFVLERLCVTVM
The note with it: protein: recombinant; tags: N-terminal GST; dsDNA, one strand shown. The procedure, abridged:
as §1

A further experiment addresses T4, ETV2 (Homo sapiens, UniProt O00321 1-342).
T4 sequence: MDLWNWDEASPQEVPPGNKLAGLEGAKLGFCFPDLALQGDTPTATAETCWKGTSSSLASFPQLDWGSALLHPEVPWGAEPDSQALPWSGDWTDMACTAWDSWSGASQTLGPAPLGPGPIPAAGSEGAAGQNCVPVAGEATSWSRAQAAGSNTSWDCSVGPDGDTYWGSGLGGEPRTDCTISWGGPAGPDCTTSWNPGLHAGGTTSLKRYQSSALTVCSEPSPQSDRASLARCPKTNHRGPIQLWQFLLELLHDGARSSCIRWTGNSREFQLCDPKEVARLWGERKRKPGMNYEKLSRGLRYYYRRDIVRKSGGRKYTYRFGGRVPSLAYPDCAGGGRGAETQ
To be noted: protein: recombinant; tags: N-terminal GST; dsDNA, one strand shown. Summed up:
as §1

The next experiment addresses T5, ELF3 (Homo sapiens, UniProt P78545 1-371).
T5 sequence: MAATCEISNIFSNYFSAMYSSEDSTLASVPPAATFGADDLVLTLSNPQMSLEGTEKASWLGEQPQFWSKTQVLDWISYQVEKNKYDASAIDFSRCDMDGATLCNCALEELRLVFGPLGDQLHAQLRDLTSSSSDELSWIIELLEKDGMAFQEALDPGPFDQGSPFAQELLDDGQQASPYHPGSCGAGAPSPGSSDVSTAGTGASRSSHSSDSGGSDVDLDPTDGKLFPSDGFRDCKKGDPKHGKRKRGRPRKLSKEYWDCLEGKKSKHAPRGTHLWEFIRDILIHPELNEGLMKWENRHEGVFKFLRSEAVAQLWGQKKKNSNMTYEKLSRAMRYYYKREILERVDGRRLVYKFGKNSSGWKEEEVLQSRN
To be noted: protein: recombinant; tags: N-terminal GST; dsDNA, one strand shown. Summed up: as §1

A further experiment has as its target CRX (Homo sapiens, UniProt O43186 1-299). The note with it: protein: recombinant; tags: N-terminal GST; dsDNA, one strand shown. Summed up: as §1
Another experiment addresses ETV1 (Homo sapiens, UniProt P50549 1-477). The note with it: protein: recombinant; tags: N-terminal GST; dsDNA, one strand shown. Summed up: as §1
Another experiment has as its target T6, ERF (Homo sapiens, UniProt P50548 1-548).
T6 sequence: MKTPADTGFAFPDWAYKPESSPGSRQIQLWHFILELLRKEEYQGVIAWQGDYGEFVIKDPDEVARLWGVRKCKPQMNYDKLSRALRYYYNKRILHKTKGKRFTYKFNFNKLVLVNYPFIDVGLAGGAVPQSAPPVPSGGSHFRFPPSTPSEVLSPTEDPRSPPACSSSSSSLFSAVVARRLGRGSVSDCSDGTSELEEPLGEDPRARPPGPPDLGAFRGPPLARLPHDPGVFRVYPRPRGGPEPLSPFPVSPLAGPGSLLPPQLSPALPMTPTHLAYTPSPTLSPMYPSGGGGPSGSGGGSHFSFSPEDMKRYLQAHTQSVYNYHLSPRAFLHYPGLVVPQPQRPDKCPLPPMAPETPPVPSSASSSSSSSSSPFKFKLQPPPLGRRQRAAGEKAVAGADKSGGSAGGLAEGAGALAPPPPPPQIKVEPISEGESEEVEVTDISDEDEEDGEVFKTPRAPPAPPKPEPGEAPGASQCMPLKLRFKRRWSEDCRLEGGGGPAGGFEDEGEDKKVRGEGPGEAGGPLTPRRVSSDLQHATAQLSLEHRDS
The note with it: protein: recombinant; tags: N-terminal GST; dsDNA, one strand shown. Summed up: as §1

For another experiment, the target named is T7, ETV3L (Homo sapiens, UniProt Q6ZN32 1-361).
T7 sequence: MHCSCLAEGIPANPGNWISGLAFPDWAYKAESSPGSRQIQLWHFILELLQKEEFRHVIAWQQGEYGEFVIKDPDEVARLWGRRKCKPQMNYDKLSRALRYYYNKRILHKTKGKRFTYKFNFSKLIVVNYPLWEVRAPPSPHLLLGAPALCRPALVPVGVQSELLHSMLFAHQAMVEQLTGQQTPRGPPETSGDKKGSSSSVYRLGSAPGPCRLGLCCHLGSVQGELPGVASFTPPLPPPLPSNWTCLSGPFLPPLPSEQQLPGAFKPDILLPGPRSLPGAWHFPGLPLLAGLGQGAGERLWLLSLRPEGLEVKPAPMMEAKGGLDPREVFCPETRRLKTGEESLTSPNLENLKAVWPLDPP
To be noted: protein: recombinant; tags: N-terminal GST; dsDNA, one strand shown. Summed up:
as §1

The target in a further experiment is T8, ETS2 (Homo sapiens, UniProt P15036 1-469).
T8 sequence: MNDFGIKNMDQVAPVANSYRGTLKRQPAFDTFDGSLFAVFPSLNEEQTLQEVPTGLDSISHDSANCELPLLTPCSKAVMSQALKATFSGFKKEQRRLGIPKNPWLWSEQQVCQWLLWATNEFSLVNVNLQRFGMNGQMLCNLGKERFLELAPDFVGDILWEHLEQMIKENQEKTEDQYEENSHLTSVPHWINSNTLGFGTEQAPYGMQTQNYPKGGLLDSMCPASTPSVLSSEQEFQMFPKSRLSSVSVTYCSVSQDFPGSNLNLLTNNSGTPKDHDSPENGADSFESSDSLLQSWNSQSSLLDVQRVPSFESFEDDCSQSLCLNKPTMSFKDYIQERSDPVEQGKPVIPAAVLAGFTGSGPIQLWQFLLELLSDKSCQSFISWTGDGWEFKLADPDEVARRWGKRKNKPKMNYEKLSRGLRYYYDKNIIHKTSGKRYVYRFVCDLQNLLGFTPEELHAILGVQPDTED
The note with it: protein: recombinant; tags: N-terminal GST; dsDNA, one strand shown. The procedure, abridged: as §1

A further experiment concerns the target T9, SPDEF (Homo sapiens, UniProt O95238 1-335).
T9 sequence: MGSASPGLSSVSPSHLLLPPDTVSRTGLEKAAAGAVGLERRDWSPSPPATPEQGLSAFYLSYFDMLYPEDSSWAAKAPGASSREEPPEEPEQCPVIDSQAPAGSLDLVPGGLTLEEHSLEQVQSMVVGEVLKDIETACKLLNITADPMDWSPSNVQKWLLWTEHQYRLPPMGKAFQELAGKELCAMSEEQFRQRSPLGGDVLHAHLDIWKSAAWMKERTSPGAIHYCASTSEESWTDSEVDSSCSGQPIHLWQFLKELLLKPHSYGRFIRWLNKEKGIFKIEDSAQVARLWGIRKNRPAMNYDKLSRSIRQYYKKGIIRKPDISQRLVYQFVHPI
The note with it: protein: recombinant; tags: N-terminal GST; dsDNA, one strand shown. Summed up: as §1

The target in the next experiment is T10, ETV7 (Homo sapiens, UniProt Q9Y603 1-341).
T10 sequence: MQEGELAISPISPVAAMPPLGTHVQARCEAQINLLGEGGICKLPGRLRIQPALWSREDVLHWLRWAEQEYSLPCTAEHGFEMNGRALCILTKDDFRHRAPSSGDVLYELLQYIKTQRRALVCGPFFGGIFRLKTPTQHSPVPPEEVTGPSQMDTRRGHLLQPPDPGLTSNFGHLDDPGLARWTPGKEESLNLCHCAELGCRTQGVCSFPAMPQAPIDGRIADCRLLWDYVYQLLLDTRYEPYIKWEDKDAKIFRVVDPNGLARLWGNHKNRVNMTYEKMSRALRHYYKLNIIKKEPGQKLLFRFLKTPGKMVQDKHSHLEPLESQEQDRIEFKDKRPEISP
To be noted: protein: recombinant; tags: N-terminal GST; dsDNA, one strand shown. The procedure, abridged: as §1

Another experiment has as its target T11, ELF5 (Homo sapiens, UniProt Q9UKW6-2 1-255).
T11 sequence: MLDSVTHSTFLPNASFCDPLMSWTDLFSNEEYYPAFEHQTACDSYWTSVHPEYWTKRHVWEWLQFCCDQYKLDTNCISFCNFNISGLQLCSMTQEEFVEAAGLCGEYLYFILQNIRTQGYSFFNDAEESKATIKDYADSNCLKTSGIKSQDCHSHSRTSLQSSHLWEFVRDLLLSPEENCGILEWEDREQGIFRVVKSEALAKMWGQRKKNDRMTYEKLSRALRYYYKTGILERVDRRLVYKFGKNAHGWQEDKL
To be noted: protein: recombinant; tags: N-terminal GST; dsDNA, one strand shown. The procedure, abridged:
as §1

Another experiment deals with T12, ETV3 (Homo sapiens, UniProt P41162-2 1-143).
T12 sequence: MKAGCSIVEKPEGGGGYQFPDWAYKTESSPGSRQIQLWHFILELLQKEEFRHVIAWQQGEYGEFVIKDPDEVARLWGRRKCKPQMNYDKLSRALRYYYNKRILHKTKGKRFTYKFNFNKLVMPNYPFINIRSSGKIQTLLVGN
The note with it: protein: recombinant; tags: N-terminal GST; dsDNA, one strand shown. Summed up:
as §1

The target of another experiment is ETV6 (Homo sapiens, UniProt P41212 1-452). To be noted: protein: recombinant; tags: N-terminal GST; dsDNA, one strand shown. Summed up:
as §1

Chain of CRX (O43186 whole entry): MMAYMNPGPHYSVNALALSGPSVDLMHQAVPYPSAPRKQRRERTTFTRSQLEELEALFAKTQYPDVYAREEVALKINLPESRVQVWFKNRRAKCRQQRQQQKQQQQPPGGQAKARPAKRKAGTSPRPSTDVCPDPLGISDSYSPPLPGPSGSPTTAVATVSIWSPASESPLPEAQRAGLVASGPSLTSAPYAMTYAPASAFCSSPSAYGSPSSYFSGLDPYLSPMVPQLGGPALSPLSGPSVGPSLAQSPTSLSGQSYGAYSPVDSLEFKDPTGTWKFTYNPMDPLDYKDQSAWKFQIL
Chain of ETV5 (P41161 whole entry): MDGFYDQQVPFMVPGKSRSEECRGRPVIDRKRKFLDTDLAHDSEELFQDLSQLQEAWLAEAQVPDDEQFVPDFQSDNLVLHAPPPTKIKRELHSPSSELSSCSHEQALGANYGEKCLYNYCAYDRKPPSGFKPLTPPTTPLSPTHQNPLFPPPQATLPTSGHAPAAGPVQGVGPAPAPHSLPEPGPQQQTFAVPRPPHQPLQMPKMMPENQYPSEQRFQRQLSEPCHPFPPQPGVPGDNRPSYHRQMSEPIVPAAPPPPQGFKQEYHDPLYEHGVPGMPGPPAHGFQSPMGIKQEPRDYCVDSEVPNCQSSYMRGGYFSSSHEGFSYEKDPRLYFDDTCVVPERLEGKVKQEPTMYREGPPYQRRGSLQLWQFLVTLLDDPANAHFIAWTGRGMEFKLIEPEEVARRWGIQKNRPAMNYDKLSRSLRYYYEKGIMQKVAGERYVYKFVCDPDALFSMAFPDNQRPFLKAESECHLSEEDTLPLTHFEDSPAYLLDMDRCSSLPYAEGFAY
Chain of HSF1 (Q00613 whole entry): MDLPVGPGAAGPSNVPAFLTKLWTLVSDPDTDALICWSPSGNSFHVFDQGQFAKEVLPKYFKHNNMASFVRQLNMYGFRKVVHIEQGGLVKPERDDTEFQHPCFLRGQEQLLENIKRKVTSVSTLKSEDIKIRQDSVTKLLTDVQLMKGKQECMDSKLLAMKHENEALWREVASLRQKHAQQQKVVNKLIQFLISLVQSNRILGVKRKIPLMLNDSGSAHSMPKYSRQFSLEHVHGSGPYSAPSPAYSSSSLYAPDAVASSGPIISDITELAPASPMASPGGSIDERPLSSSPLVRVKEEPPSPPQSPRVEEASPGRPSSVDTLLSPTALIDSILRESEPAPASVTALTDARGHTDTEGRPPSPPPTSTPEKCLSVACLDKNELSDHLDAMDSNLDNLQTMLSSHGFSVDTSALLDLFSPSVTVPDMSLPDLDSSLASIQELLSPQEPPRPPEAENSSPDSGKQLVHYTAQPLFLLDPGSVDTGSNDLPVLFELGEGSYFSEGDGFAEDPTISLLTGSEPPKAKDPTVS
Chain of ETV1 (P50549 whole entry): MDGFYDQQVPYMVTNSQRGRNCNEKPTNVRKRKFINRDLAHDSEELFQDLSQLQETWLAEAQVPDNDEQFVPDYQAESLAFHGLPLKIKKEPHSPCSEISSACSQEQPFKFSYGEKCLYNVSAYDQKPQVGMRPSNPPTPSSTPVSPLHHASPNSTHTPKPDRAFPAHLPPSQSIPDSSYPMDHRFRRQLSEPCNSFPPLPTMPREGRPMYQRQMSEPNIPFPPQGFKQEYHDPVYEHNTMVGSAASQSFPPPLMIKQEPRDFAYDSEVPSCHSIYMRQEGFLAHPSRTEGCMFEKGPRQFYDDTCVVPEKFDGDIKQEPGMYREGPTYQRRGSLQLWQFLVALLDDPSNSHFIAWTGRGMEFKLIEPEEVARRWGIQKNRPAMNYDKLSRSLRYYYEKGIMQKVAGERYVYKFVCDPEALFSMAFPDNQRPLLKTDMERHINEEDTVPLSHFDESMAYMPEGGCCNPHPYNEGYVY
Chain of ETV6 (P41212 whole entry): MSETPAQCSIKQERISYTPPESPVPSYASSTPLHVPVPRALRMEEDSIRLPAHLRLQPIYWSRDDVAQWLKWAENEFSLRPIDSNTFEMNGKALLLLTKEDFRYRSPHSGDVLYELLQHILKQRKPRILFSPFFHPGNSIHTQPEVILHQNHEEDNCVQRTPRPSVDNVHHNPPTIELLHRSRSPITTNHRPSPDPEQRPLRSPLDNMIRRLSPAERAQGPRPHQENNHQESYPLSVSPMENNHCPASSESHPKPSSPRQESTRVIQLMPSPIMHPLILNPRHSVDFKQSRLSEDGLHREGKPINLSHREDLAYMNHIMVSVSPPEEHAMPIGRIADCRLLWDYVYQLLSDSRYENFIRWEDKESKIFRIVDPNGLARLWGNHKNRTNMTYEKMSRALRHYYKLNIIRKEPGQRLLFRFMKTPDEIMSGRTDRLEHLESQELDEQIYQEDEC
Chain of ELF4 (Q99607 whole entry): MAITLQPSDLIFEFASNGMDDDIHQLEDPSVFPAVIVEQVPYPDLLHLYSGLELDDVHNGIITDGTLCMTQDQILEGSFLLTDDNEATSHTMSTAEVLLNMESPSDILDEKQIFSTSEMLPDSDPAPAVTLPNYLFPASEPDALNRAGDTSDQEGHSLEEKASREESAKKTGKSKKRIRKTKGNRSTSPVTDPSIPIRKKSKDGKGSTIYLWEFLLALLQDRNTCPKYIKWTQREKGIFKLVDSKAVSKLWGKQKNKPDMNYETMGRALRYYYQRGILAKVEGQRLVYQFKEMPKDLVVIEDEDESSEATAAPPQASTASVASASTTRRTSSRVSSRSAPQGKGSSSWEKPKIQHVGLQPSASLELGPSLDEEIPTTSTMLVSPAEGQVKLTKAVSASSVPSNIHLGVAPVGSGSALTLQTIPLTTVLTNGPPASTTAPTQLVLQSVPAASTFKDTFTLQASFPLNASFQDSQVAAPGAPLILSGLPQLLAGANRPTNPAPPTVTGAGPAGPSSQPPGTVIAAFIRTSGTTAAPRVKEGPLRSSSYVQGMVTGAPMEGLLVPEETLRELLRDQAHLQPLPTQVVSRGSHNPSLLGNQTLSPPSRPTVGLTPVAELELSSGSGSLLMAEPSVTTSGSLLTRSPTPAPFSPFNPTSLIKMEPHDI

For CAATTA, the binding signal is 1.08 fold enrichment (6-mer frequency, TF over GST control) in the experiment with FEV; 1.16 fold enrichment (6-mer frequency, TF over GST control) with ETV5; 1.12 fold enrichment (6-mer frequency, TF over GST control) in the experiment with HSF1; 1.05 fold enrichment (6-mer frequency, TF over GST control) in the experiment with SPIC; 1.14 fold enrichment (6-mer frequency, TF over GST control) with ELF4; 1.05 fold enrichment (6-mer frequency, TF over GST control) with ELK4. Further, the binding signal in the experiment with ETV2 was 1.03 fold enrichment (6-mer frequency, TF over GST control); with ELF3, 1.22 fold enrichment (6-mer frequency, TF over GST control); with CRX it was 1.25 fold enrichment (6-mer frequency, TF over GST control); in the experiment with ETV1, 1.09 fold enrichment (6-mer frequency, TF over GST control); in the experiment with ERF it was 1.13 fold enrichment (6-mer frequency, TF over GST control); in the experiment with ETV3L, 1.11 fold enrichment (6-mer frequency, TF over GST control). Moreover, the binding signal in the experiment with ETS2 was 1.16 fold enrichment (6-mer frequency, TF over GST control); in the experiment with SPDEF it was 1.06 fold enrichment (6-mer frequency, TF over GST control); with ETV7, 1.15 fold enrichment (6-mer frequency, TF over GST control); with ELF5, 1.13 fold enrichment (6-mer frequency, TF over GST control); with ETV3, 1.18 fold enrichment (6-mer frequency, TF over GST control); with ETV6, 1.05 fold enrichment (6-mer frequency, TF over GST control).
